Reference: the supplement of paper PMC11732987, “Enantioselective OTUD7B fragment discovery through chemoproteomics screening and high-throughput optimisation” (Communications Chemistry, 2025)

Assays:
Experiment in all cases: log2 ratio of Biotin-Ahx-Ub-VS probe labelling (fragment/DMSO); higher = less target engagement (more negative = stronger competition), active = hit call of the paper (q ≤ 0.05, log2 ratio ≤ -1)
Settings in all cases: compound concentration: 200 uM; treatment time: 3 h
[1] = molecular target: USP34 (UniProt Q70CQ2)
Summary of the method: (§1)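 HEK293T lysate in Tris/CHAPS/IGEPAL buffer with protease inhibitors (495 µg per sample) was given fragment at 200 µM or vehicle for 3 h, in triplicate. It then received Biotin-Ahx-Ub-VS at 0.5 µM final for 1 h. Labelled DUBs were NeutrAvidin-enriched, digested with LysC and trypsin, and run by diaPASEF LC-MS/MS. Values are average log2 fragment/vehicle ratios by unpaired t-test on global-median-normalised Spectronaut quantities of proteins with ≥2 unique peptides.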

[2] = molecular target: T1, USP36 (UniProt Q9P275)
T1 sequence (whole entry): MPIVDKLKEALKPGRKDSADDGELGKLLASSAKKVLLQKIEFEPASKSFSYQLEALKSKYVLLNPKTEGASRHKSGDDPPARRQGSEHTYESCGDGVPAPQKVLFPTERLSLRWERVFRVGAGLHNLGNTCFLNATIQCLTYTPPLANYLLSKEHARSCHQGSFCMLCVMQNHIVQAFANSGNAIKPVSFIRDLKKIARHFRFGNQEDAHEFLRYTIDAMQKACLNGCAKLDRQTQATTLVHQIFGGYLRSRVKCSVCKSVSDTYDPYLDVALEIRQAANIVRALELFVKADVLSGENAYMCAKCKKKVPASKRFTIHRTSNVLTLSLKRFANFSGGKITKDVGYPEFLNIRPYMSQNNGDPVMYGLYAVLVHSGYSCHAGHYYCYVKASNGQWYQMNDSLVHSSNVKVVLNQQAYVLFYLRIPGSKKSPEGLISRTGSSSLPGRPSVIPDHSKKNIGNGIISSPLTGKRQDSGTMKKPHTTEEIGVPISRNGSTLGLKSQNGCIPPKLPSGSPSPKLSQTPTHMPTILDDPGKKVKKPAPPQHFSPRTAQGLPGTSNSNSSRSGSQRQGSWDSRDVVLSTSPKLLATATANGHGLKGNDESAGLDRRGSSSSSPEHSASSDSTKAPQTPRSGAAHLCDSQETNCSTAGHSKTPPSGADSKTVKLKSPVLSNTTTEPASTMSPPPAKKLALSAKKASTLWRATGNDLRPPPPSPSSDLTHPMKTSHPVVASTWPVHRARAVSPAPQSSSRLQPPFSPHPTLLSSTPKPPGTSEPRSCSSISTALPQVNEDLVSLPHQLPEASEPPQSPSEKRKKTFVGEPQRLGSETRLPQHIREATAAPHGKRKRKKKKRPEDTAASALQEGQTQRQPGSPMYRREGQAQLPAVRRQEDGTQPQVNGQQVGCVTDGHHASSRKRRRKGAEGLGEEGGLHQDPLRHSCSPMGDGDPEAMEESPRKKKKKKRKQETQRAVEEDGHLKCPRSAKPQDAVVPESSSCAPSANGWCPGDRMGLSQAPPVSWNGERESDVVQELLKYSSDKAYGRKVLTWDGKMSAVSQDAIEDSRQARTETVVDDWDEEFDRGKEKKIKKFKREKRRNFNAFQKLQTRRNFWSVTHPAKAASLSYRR
Summary of the method: as §1

[3] = molecular target: T2, USP38 (UniProt Q8NB14)
T2 sequence (whole entry): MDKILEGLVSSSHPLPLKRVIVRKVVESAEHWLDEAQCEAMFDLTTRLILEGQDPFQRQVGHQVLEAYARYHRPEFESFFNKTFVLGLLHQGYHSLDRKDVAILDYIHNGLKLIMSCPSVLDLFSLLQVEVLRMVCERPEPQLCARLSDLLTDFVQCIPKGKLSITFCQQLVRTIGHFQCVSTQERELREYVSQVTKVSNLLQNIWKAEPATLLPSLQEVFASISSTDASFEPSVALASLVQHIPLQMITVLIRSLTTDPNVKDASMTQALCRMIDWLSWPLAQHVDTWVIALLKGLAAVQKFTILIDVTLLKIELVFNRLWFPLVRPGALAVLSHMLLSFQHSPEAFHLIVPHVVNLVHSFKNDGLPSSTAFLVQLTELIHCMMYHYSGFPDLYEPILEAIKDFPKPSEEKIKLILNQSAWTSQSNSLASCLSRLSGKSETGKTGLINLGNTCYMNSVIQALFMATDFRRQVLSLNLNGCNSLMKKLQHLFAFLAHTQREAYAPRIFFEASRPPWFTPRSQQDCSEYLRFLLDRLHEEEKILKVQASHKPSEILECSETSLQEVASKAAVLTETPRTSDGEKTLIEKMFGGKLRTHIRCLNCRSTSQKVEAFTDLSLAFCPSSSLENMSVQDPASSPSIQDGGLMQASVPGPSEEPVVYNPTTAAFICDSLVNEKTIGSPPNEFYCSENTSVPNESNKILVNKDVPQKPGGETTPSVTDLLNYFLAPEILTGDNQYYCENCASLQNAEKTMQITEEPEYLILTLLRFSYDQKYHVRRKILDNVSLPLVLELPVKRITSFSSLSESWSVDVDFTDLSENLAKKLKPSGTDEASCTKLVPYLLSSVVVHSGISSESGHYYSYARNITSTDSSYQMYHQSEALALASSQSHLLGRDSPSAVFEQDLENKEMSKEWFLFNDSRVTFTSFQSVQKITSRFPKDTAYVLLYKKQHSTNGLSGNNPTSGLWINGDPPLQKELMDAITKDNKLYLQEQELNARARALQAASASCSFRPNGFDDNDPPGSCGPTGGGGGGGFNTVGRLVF
Summary of the method: as §1

[4] = molecular target: T3, USP39 (UniProt Q53GS9)
T3 sequence (whole entry): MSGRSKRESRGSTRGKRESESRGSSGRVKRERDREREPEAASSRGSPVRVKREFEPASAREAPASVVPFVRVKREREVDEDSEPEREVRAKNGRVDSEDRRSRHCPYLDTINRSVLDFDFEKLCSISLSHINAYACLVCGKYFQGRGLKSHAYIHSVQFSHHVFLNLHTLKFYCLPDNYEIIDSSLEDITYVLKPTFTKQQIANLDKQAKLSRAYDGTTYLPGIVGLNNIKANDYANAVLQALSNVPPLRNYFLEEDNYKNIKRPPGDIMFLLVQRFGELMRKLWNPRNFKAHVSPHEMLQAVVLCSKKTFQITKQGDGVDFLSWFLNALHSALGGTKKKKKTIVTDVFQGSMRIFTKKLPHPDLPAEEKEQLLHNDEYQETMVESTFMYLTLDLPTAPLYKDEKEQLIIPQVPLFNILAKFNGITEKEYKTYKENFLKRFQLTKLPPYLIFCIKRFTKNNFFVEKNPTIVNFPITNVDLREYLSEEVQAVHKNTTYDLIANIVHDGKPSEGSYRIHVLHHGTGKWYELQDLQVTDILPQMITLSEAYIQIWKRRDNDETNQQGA
Summary of the method: as §1

[5] = molecular target: T4, USP4 (UniProt Q13107)
T4 sequence (whole entry): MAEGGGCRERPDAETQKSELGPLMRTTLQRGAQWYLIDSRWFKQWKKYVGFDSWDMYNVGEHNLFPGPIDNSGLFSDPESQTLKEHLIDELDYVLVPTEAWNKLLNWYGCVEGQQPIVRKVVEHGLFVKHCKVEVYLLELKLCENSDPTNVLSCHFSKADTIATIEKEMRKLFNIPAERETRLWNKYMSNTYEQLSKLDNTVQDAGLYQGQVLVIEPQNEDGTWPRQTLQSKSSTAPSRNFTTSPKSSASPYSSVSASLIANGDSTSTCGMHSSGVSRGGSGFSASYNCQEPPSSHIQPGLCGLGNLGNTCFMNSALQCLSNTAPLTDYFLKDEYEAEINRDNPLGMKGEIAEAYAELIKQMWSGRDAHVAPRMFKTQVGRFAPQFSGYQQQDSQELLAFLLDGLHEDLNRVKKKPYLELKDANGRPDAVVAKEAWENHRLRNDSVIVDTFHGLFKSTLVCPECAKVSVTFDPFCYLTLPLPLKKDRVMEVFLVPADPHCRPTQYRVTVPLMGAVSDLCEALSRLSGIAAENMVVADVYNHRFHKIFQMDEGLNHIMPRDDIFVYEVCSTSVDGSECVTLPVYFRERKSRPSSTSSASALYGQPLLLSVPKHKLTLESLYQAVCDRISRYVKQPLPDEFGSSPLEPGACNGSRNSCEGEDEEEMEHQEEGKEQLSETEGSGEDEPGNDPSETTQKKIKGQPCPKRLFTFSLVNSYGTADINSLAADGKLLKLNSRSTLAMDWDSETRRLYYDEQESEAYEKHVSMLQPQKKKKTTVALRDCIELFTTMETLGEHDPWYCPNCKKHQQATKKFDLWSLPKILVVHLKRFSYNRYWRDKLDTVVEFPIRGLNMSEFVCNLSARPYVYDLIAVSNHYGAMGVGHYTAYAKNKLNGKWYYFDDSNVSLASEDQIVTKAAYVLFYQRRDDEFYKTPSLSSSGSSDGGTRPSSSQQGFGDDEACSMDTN
Summary of the method: as §1

Measured: log2 ratio of Biotin-Ahx-Ub-VS probe labelling

USP34, sequence (Q70CQ2 whole entry, the tested form may be a part): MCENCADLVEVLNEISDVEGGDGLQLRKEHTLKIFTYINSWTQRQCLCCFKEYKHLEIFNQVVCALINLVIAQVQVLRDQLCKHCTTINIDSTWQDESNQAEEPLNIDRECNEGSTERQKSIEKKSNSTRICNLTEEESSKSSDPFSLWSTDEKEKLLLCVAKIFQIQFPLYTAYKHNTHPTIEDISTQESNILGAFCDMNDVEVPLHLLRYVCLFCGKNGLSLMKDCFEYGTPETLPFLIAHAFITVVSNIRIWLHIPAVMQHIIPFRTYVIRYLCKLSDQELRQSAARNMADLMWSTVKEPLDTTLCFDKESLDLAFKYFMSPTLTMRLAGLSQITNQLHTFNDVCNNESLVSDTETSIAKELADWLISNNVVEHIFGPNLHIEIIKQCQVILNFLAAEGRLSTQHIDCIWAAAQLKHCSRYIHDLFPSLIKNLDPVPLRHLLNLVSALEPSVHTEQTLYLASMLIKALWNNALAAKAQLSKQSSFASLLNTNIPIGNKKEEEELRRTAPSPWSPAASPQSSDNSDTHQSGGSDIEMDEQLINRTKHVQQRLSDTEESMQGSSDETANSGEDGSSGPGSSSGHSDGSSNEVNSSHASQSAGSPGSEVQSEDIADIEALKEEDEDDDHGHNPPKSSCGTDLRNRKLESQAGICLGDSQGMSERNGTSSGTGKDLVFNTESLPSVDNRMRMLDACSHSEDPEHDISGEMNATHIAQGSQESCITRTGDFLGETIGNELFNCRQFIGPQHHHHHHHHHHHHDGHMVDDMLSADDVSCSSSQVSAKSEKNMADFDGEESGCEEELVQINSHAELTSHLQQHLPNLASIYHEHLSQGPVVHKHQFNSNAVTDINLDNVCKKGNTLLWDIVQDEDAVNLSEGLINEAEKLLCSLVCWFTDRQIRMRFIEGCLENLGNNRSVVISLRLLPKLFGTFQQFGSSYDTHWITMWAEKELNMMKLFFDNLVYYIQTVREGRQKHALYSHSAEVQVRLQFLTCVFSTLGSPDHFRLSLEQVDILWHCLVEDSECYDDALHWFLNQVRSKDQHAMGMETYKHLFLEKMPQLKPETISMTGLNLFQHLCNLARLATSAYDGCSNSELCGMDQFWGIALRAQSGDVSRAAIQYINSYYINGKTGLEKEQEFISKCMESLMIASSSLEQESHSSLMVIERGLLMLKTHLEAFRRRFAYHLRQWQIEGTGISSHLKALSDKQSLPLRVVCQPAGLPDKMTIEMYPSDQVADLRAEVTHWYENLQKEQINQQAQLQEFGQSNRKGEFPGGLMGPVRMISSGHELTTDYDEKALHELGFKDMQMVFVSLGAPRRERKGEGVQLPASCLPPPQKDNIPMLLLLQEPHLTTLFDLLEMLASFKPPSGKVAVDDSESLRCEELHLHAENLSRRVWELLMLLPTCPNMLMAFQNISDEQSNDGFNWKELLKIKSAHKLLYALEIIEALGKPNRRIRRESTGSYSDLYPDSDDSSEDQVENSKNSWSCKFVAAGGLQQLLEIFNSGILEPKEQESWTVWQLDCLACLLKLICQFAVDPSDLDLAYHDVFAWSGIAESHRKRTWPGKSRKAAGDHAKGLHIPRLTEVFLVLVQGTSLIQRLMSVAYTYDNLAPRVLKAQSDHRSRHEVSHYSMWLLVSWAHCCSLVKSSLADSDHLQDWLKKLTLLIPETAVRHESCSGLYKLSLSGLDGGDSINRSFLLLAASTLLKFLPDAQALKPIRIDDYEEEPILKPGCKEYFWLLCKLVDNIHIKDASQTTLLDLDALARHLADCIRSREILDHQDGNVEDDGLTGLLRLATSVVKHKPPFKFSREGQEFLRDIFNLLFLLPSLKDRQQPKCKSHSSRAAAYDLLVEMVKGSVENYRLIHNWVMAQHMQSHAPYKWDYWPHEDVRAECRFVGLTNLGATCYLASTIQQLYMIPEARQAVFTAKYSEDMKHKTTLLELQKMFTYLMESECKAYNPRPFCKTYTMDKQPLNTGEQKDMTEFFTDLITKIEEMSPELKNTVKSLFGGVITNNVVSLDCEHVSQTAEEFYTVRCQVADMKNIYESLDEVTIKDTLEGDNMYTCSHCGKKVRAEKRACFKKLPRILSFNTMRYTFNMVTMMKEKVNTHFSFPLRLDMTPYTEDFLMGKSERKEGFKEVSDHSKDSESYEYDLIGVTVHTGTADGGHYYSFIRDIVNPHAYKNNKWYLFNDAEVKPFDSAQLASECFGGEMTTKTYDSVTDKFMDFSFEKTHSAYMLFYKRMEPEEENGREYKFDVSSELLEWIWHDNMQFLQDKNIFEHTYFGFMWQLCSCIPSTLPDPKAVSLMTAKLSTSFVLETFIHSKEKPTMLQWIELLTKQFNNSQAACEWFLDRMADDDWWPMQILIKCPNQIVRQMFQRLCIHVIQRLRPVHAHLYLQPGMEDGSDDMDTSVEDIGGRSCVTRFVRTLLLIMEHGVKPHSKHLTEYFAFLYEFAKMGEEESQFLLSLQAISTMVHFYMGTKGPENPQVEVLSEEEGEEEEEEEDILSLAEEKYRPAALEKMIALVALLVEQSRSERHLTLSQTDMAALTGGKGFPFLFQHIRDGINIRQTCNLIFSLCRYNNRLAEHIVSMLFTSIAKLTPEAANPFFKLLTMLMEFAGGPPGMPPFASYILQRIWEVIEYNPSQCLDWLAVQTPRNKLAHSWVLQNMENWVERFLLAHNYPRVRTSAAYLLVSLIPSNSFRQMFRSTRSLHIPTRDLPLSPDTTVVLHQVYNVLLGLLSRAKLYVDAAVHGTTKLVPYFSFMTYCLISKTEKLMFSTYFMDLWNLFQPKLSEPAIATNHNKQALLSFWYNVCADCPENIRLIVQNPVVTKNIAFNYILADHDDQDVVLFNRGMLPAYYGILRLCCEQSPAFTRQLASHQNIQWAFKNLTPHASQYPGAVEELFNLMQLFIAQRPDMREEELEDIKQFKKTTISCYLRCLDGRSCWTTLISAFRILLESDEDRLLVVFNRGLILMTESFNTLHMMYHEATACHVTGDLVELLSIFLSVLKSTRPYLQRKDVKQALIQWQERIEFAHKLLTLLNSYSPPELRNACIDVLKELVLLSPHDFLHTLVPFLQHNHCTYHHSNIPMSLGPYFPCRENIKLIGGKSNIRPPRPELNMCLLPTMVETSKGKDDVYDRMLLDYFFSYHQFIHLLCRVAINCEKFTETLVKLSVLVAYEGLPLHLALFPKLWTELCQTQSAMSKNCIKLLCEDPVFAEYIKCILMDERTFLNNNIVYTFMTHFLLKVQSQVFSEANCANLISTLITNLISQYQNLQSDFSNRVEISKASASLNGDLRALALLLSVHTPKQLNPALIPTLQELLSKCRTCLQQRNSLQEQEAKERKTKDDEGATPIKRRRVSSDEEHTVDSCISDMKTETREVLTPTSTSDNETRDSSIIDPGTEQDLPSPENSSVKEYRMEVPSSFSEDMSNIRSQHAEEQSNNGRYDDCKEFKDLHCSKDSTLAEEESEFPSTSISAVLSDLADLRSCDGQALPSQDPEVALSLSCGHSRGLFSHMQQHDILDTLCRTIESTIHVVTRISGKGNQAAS

O=C(CCl)Nc1cc2c(cc1Cl)OCCO2
inactive: [1] -0.393 | [2] 0.206 | [3] -0.183 | [4] -0.137 | [5] 0.122
